In all, about 53,000 sequences went through this assay and about 3,700 (7%) were called active. The sample as a whole holds a higher share of actives than the screen did. Values without a mark were called inactive.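 How the source made its calls: active means gene knockdowns whose robust z-score for IL-1 alpha signal is at least 2 or at most -2, so actives lie on both sides; inactive means the rest.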
Assay: Components of the Cytosolic LPS Sensing Pathway: Gene Identification via Genome-wide siRNA Screen;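 further: robust z of the log signal after scaling to non-targeting control siRNA wells of the plate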
Settings: RAW264.7 macrophages, IL-1a HTRF, actives lie on both sides, screened at 100 nM (by protocol), cells primed 5 h with Pam3CSK4 first
Method in brief: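 Knockdown: 100 nM siRNA, 48h, RAW264.7. Stimulation: Pam3CSK4 5 h, then LipidA via TransIT-TKO 24 h. Output: supernatant IL-1a HTRF, negative-control-normalized, log robust z-score; viability by CellTiter-Glo.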

Row | Sequence | z-score
1 | CCUUUUGAUGCAUCCCGUCTT against Bpifb3 | 0.709
2 | GUACCUGAACUCAACUGAGTT against Ffar2 | -0.0572
3 | GGAGGUAUACAGUAAGGAGTT against Fbxo32 | 0.542
4 | GGAAAAUGUAAACAAGUACTT against Xpo5 | -0.595
5 | GGAGCUGAUGGUUGAAUGUTT against Ehbp1 | 0.177
6 | CCAUCGGGAUUGACUAUGGTT against Dnajc27 | -0.878
7 | CGGAUAUCCACAAAUAUCGTT against Atp1b3 | 0.508
8 | CCGUGUCUUAGGUGAUCACTT against H2-DMb1 | 0.391
9 | GGACAAGCUAAGCAUUGAGTT against Atp6ap1 | -1.45
10 | CCAUGCUUCCCUUCAACAUTT against Adcy2 | 2.64 (active)
11 | GCUGUUUGAGGUCAUUCAUTT against Urb2 | 4.71 (active)
12 | GCUGUUACCUUGACGAAUATT against Tsc2 | 1.32
13 | CGUACCAUGGUCAAGACGUTT against Tpcn1 | 0.692
14 | CAAGUACAAGCAGUUGACCTT against BC061237 | -0.0958
15 | CCUGAGUCAGAUUCAUUUATT against Pten | 0.292
16 | GCUAUGAAGCAAUUGUGGATT against Fasn | -0.527
17 | GGUAGAAGAGAACUGGACATT against Oas1a | 0.228
18 | GCACUGAGCUUGACAAAGATT against Upp2 | -0.174
19 | GCCCUCAUACCUACUAUGUTT against 4631405J19Rik | 0.787
20 | GGAUUUAUUUAUGUCUUCCTT against Slc17a1 | 0.0643
21 | GGCAAGGAAUCAAUGUCUCTT against Fscn2 | -0.229
22 | GGAGCAGUGCAUUGAGACCTT against Adcy6 | 2.34 (active)

Row | Sequence | z-score
23 | GGUGCAUGACCUGACAAAGTT against Fermt3 | 2.5 (active)
24 | GGAAAACGAGUCAAACUCATT against Lnx2 | 3.4 (active)
25 | GGUUAUAGGAAGGAAUUGCTT against Krt90 | 2.58 (active)
26 | GGCAGUUCUCCAGUGCUUUTT against Mtss1 | -1.32
27 | GCUCAGAUAAUGGCCUACATT against Smarca4 | 2.28 (active)
28 | GAUUUCUAUACAGCCUAUCTT against Olfr799 | 0.312
29 | CGGACAAGUGUUUUUCGUUTT against Wwox | 0.315
30 | GGAUUUCGAGAAAAUCAACTT against Kctd4 | -0.225
31 | GGAUGAUAUCUCAGUCAUGTT against Sult2a8 | 0.462
32 | GGCAAUGUCUUCUCCAAUATT against Dedd | -0.652
33 | GGCGAACAUGCACUUUCACTT against Gramd3 | -1.28
34 | GGAUCUUGAGUUGGAGUCCTT against Nupr1l | -0.319
35 | GGUCUUUGAGUCUACACAGTT against Pde4dip | -2.52 (active)
36 | GGUCGAACUUCUGUGCCAUTT against Slc39a8 | 2.39 (active)
37 | CCUUUGUGUCCUAACGGUGTT against Tubb2b | -0.158
38 | CCUAAGAUUUUGGAACAAATT against Cenpm | -0.47
39 | GCAUCUACCUUCUAUUACUTT against Gpsm1 | 0.533
40 | GCAGUAACCUUCUAACAAATT against Foxn2 | -0.367
41 | GCACAUACAGAGCUCGUCUTT against Zkscan6 | -0.471
42 | GGAUGUCUGGAAUGAAACATT against Slc17a4 | -3.16 (active)
43 | CCAUAGCAGGGAAGAUUUUTT against Kcnd2 | 3.78 (active)
44 | GGUGAUGCUAAAUUCUGAUTT against Mpc2 | -1.92

Row | Sequence | z-score
45 | CGGACAAGAUAAAGUGUGUTT against Lypd9 | -1.07
46 | GGUGUCCUCUUUGUUCAUGTT against Sgce | 2.94 (active)
47 | GGCUUUUAGUACUGAUAGUTT against Neu3 | 2.6 (active)
48 | GUCACAAGCUGUCCAACAATT against Ndufa7 | -2.25 (active)
49 | GCCGUAGGUUAGAGAAUCGTT against Nxnl1 | -0.348
50 | GGCUCACCUGAUACACUUUTT against Ramp2 | 0.707
51 | GGAAAGUGUGUGUUAUAUUTT against Zfp358 | 1.98
52 | GGUGUACAUGGACAUCAAGTT against Ppie | 0.0171
53 | GCCAGGAUAUGGAUAUGCATT against 1520401A03Rik | -2.06 (active)
54 | CGAUAAAAGACCCAAAUUATT against Emx2 | 1.86
55 | GGACACAGACAAUGAAAUGTT against Fetub | -2.35 (active)
56 | GGAUGUUCUUGCUCAUGUGTT against Fam149b | 0.605
57 | GGGAAGCAAAUCUAUACCCTT against Tnfrsf11a | -0.243
58 | GUCUGGAUAUUUGACACUATT against Tmem60 | -0.637
59 | GGGUGAUAAGCAGUUAUACTT against Wdr75 | 1.33
60 | GGGAGCAAAGAGGAACAGCTT against Fis1 | -0.73
61 | CGGAAAAUCCUGCCUCCCUTT against S100pbp | -0.36
62 | GCGAUGCUCCUAAUUCUUATT against Dusp21 | -1.18
63 | GGCAUCUGACGAUAAUGAUTT against Lman2l | -0.337
64 | CCAAGGACACUAUACAAAUTT against Fank1 | 0.957
65 | GGACCUCACAAGUGUUUAUTT against Pola1 | -0.837
66 | GCACAGUUGGCAACCUUUATT against S100a9 | -0.029

Row | Sequence | z-score
67 | GGGUGCAUAAGCAAGCUGUTT against Nkiras2 | -0.992
68 | GGCUUCAAACACUUCCUUGTT against Sh2d4b | 0.818
69 | CGCAAGAUACCAACACUUATT against Flad1 | -0.487
70 | GCCUUACUACUACAACAACTT against Prpf40b | 2.08 (active)
71 | GGAGGUUCUACCCUGUUCATT against Actr1a | 0.48
72 | GGUGUUGAACAAGUGCGACTT against Tescl | -0.987
73 | GCCUCAUCGUCAUCGCCAATT against Gpbar1 | -0.897
74 | CCAGCUUUCAUUAACUUUATT against Ppp1r10 | -0.571
75 | CGGAUAUUUACGAACUUACTT against Pitpnb | 1.24
76 | GGCACUUGAAUUUCUAAGUTT against Cbx5 | 0.0672
77 | GGCCAAAGGCAUCAGGCAUTT against Gsto2 | -1.7
78 | GCUAAAACCCGUUACUUCCTT against Gsta4 | 0.669
79 | GGCAGUUAUCUCCUAAUGCTT against Zfp934 | -0.383
80 | GGCUCUGAAAAUUGAACACTT against Cep83 | 0.0736
81 | CCGGAGCUUUAUUGACACGTT against Rbm19 | 1.15
82 | GGAGAACAGUUUCAAGAUGTT against Rnf152 | -0.487
83 | GGUCCUUUACAUGAACCGCTT against Vps18 | -0.661
84 | GCGUGUAUACCAGCCUUACTT against Egfl7 | 0.0437
85 | GGUUCAGUUUGCCAAAGACTT against Elfn1 | 1.45
86 | GGCCACUGACCAUGAAGAATT against Gata2 | -0.289
87 | GCUCGAGUGUAAGAUCUGUTT against Rnf182 | 0.355
88 | GCCUUCUGAGAUAGUAGAUTT against Zcchc17 | 0.756

Row | Sequence | z-score
89 | CCUCCUCUCCUAAAUGCCUTT against Llcfc1 | -1.23
90 | GUACCUGAAUUGCUACCGATT against Ly6g5c | 0.8
91 | GCAAGCUAAUGAGCUACAATT against Samd9l | -0.107
92 | GGCAGUCUUGUCCCUUGUATT against Myl12a | -0.74
93 | GCAAUCAUUGAAUCCACUCTT against Spag9 | 2.16 (active)
94 | GGAUUAGGAAAGAGAGAACTT against 4930519G04Rik | -1.43
95 | GGUGCAUUUAUGUAUUUCCTT against Olfr916 | -1.76
96 | GCCUUUGUGUUACAAUAUGTT against Fermt2 | 0.487
97 | GGCCAAUCUCACCUGGACATT against Man2b1 | -0.421
98 | GCUUUUUGAGUCUGAUUUATT against Dmgdh | 0.413
99 | CCCUGCUAUCAGCAUCACATT against Hacd3 | -3.09 (active)
100 | GGAAGAAAGUGAGCCUUGUTT against Senp6 | -2.14 (active)
101 | CGUAAAUUCACCAAGGAGCTT against Slc19a1 | -0.805
102 | GGCCAGAAGAACUAACAGUTT against Cept1 | -0.11
103 | GGAUCUUCAAUUCGUUGGUTT against Cachd1 | 2.75 (active)
104 | CCACCAUCAUGAGAGAGGATT against Olfr350 | 0.00462
105 | GCCUUGGACUGCUUUGGAUTT against Dync1li1 | -0.379
106 | CCAUUUAAGUGUGUGUUAATT against Rbmx | 0.475
107 | GGUUUAACUAGAAUUUGGUTT against Cyp2ab1 | 1.75
108 | CCACCUUGGUCUAAUUUCUTT against Slitrk4 | -2.06 (active)
